This note sets out measurements from PubChem BioAssay (NCI).

Each structure is given as a SMILES string. About 79,000 compounds went through this panel and 15% of them were active in at least one assay; those are over-represented in the sample as a whole. Values without a mark were called inactive. Activity calls are given as the source filed them. Rule as the data show it: active = growth inhibition above about 70%; inactive = the rest.

A short description of assay [1]: NCI Yeast Anticancer Drug Screen. Data for the rad50 strain (AID 155).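 Also: 0% = growth of vehicle-only cultures of the same strain.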 To be noted: S. cerevisiae rad50 strain growth inhibition, stronger effect = higher value. The essentials:
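DNA repair mutant yeast, compound exposure, growth read-out; inhibition is taken relative to vehicle.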

A short description of assay [2]: NCI Yeast Anticancer Drug Screen. Data for the mec2-1 strain (AID 157). To be noted: S. cerevisiae mec2-1 strain, stronger effect = higher value. The gist of the method:
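Readout is yeast growth inhibition, normalised to vehicle-treated controls, in the mec2-1 strain exposed to compound.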

A short description of assay [3]: NCI Yeast Anticancer Drug Screen. Data for the sgs1 mgt1 strain (AID 161).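 Also: 0% = growth of cultures given vehicle only.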 The following applies: S. cerevisiae sgs1 mgt1 strain, stronger effect = higher value. The gist of the method:
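Percent growth inhibition was derived by comparing compound-exposed mutant yeast with vehicle-exposed cultures. The strain carries alterations in DNA damage repair.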

Assay [4] in a line: NCI Yeast Anticancer Drug Screen. Data for the cln2 rad14 strain (AID 165).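 Also: 0% = growth equal to vehicle treated cultures.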 To be noted: S. cerevisiae cln2 rad14 strain, stronger effect = higher value. The gist of the method:
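Relative to vehicle controls, growth inhibition of compound-treated cln2 rad14 yeast was recorded.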

Assay [5] is described as follows: NCI Yeast Anticancer Drug Screen. Data for the bub3 strain (AID 167). To be noted: S. cerevisiae bub3 mutant strain, stronger effect = higher value. The essentials: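 In this screen, a yeast mutant lacking normal mitotic checkpoint function is challenged with compound. Relative growth versus vehicle gives the inhibition value.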
Assay [6] can be described thus: NCI Yeast Anticancer Drug Screen. Data for the mlh1 rad18 strain (AID 175). The following applies: S. cerevisiae mlh1 rad18 strain growth inhibition, stronger effect = higher value. The essentials: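 Test agents were incubated with a yeast strain of defined genotype (DNA damage repair defect). Inhibition of growth was derived by comparison with vehicle-exposed cultures.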
[7] abbreviates: at 5.0 µM (retest, dose inferred, filed as 0.5).
[8] abbreviates: at 50.0 µM (retest, dose inferred, filed as 5.0).

Regarding `CC1CCCCN(CCN(Cc2ccccc2)c2ccccc2)C1` (stereo not given), the growth inhibition in assay [1] (setting [7]) was -1%; in assay [1] (setting [8]), 32%; in assay [1] (at 50.0 µM), 58.1%; in assay [2] (setting [7]), 2%; in assay [2] (setting [8]) it was 29%; in assay [2] (at 50.0 µM), 45.9%. The growth inhibition in assay [3] (setting [7]) is 10%; in assay [3] (setting [8]) it was 75% (active); in assay [3] (at 50.0 µM) it was 73.8% (active); in assay [4] (setting [7]), 4%; in assay [4] (setting [8]) it was 37%; in assay [4] (at 50.0 µM), 80.8% (active). Also, the growth inhibition in assay [5] (setting [7]) was 5%; in assay [5] (setting [8]) it was 52%; in assay [5] (at 50.0 µM) it was 58%; in assay [6] (setting [7]), 8%; in assay [6] (setting [8]), 42%; in assay [6] (at 50.0 µM), 54.1%.

Consider `Cc1ccc(S(=O)(=O)NC(CCC(=O)Nc2ccccc2)C(=O)O)cc1` (stereo not given), for which the growth inhibition in assay [1] (setting [7]) was -4%; in assay [1] (setting [8]), 0%; in assay [1] (at 50.0 µM), 12.8%; in assay [2] (setting [7]), -4%; in assay [2] (setting [8]), -4%; in assay [2] (at 50.0 µM), 18.9%. The growth inhibition in assay [3] (setting [7]) was -6%; in assay [3] (setting [8]), -20%; in assay [3] (at 50.0 µM), 21.2%; in assay [4] (setting [7]), -5%; in assay [4] (setting [8]), -15%; in assay [4] (at 50.0 µM) it was 22%. In addition, the growth inhibition in assay [5] (setting [7]) was -3%; in assay [5] (setting [8]) it was 2%; in assay [5] (at 50.0 µM) it was 96.2% (active); in assay [6] (setting [7]), 0%; in assay [6] (setting [8]) it was -2%; in assay [6] (at 50.0 µM), 40.5%.

Turning to `CN(C)CCC1(C2=CCCC2)CC/C(=C\c2ccc(Cl)cc2)C1=O` (stereo not given), the growth inhibition is 24% in assay [1] (setting [7]); 86% (active) in assay [1] (setting [8]); 94.3% (active) in assay [1] (at 50.0 µM); 28% in assay [2] (setting [7]); 96% (active) in assay [2] (setting [8]); 94.3% (active) in assay [2] (at 50.0 µM). In addition, the growth inhibition in assay [3] (setting [7]) is 26%; in assay [3] (setting [8]), 97% (active); in assay [3] (at 50.0 µM), 94% (active); in assay [4] (setting [7]), 31%; in assay [4] (setting [8]), 97% (active); in assay [4] (at 50.0 µM), 92.3% (active). Besides, the growth inhibition in assay [5] (setting [7]) was 37%; in assay [5] (setting [8]), 98% (active); in assay [5] (at 50.0 µM) it was 92.2% (active); in assay [6] (setting [7]), 33%; in assay [6] (setting [8]), 97% (active); in assay [6] (at 50.0 µM) it was 87.5% (active).

In the case of `CC(=O)OC1CCC2(C)C(CCC3C2CCC2(C)C4CCC32OC(=O)C4CC(=O)O)C1` (stereo not given), the growth inhibition is 3% in assay [1] (setting [7]); 36% in assay [1] (setting [8]); 86.6% (active) in assay [1] (at 50.0 µM); -32% in assay [2] (setting [7]); 48% in assay [2] (setting [8]); 89.5% (active) in assay [2] (at 50.0 µM). Moreover, the growth inhibition in assay [3] (setting [7]) was -12%; in assay [3] (setting [8]) it was 13%; in assay [3] (at 50.0 µM), 89.5% (active); in assay [4] (setting [7]) it was 7%; in assay [4] (setting [8]), 49%; in assay [4] (at 50.0 µM), 90.5% (active). Besides, the growth inhibition was -2% in assay [5] (setting [7]); 49% in assay [5] (setting [8]); 73% (active) in assay [5] (at 50.0 µM); 10% in assay [6] (setting [7]); 65% in assay [6] (setting [8]); 93.5% (active) in assay [6] (at 50.0 µM).

For the molecule `N#CC(C(=O)C(=O)Nc1ccc(Cl)cc1)c1c(Cl)cccc1Cl` (stereo not given), the growth inhibition in assay [1] (setting [7]) was 12%; in assay [1] (setting [8]) it was 1%; in assay [1] (at 50.0 µM), 56.2%; in assay [2] (setting [7]), 7%; in assay [2] (setting [8]), 11%; in assay [2] (at 50.0 µM) it was 7.5%. The growth inhibition was 24% in assay [3] (setting [7]); 8% in assay [3] (setting [8]); 28.8% in assay [3] (at 50.0 µM); 18% in assay [4] (setting [7]); 10% in assay [4] (setting [8]); -22.4% in assay [4] (at 50.0 µM). Besides, the growth inhibition is 27% in assay [5] (setting [7]); 6% in assay [5] (setting [8]); 8.2% in assay [5] (at 50.0 µM); 14% in assay [6] (setting [7]); 3% in assay [6] (setting [8]); 24.9% in assay [6] (at 50.0 µM).

As for `CCCCCCCCCCCCCCCC(=O)NCCN(C)C`, the growth inhibition was -2% in assay [1] (setting [7]); 98% (active) in assay [1] (setting [8]); 98.7% (active) in assay [1] (at 50.0 µM); -2% in assay [2] (setting [7]); 99% (active) in assay [2] (setting [8]); 97% (active) in assay [2] (at 50.0 µM). For the same molecule, the growth inhibition in assay [3] (setting [7]) is 23%; in assay [3] (setting [8]), 98% (active); in assay [3] (at 50.0 µM), 56.8%; in assay [4] (setting [7]), -3%; in assay [4] (setting [8]), 99% (active); in assay [4] (at 50.0 µM) it was 88.8% (active). Further, the growth inhibition in assay [5] (setting [7]) is -5%; in assay [5] (setting [8]), 99% (active); in assay [5] (at 50.0 µM) it was 97% (active); in assay [6] (setting [7]) it was 1%; in assay [6] (setting [8]), 98% (active); in assay [6] (at 50.0 µM) it was 98.8% (active).

Consider `CN(C)Cc1cc(N=Nc2ccc(Cl)c(Cl)c2)ccc1O`, for which the growth inhibition in assay [1] (setting [7]) is -16%; in assay [1] (setting [8]), 46%; in assay [1] (at 50.0 µM), 86.5% (active); in assay [2] (setting [7]), -11%; in assay [2] (setting [8]), 31%; in assay [2] (at 50.0 µM) it was 64.4%. For the same molecule, the growth inhibition in assay [3] (setting [7]) was -20%; in assay [3] (setting [8]), 44%; in assay [3] (at 50.0 µM), 82.7% (active); in assay [4] (setting [7]), -31%; in assay [4] (setting [8]), 34%; in assay [4] (at 50.0 µM) it was 71.8% (active). The growth inhibition in assay [5] (setting [7]) was -33%; in assay [5] (setting [8]) it was 40%; in assay [5] (at 50.0 µM), 88.5% (active); in assay [6] (setting [7]) it was 0%; in assay [6] (setting [8]) it was 56%; in assay [6] (at 50.0 µM) it was 84.7% (active).

Regarding `Cn1c(=O)c2c(nc([N+](=O)[O-])n2C)n(C)c1=O`, the growth inhibition in assay [1] (setting [7]) was 2%; in assay [1] (setting [8]), 48%; in assay [1] (at 50.0 µM), 74.6% (active); in assay [2] (setting [7]), 9%; in assay [2] (setting [8]), 39%; in assay [2] (at 50.0 µM), 63.8%. Further, the growth inhibition was 4% in assay [3] (setting [7]); 39% in assay [3] (setting [8]); 76.9% (active) in assay [3] (at 50.0 µM); -2% in assay [4] (setting [7]); 18% in assay [4] (setting [8]); 45.6% in assay [4] (at 50.0 µM). Also, the growth inhibition was 12% in assay [5] (setting [7]); 75% (active) in assay [5] (setting [8]); 79.3% (active) in assay [5] (at 50.0 µM); 0% in assay [6] (setting [7]); 41% in assay [6] (setting [8]); 68% in assay [6] (at 50.0 µM).

Turning to `CN1C(=O)C23SSC1(C)C(=O)N2c1ccccc1C3(C)C` (stereo not given), the growth inhibition in assay [1] (setting [7]) was 97% (active); in assay [1] (setting [8]), 99% (active); in assay [1] (at 50.0 µM), 99% (active); in assay [2] (setting [7]), 98% (active); in assay [2] (setting [8]) it was 96% (active); in assay [2] (at 50.0 µM) it was 99.6% (active). Moreover, the growth inhibition in assay [3] (setting [7]) is 99% (active); in assay [3] (setting [8]) it was 100% (active); in assay [3] (at 50.0 µM), 98% (active); in assay [4] (setting [7]) it was 98% (active); in assay [4] (setting [8]), 99% (active); in assay [4] (at 50.0 µM) it was 99.3% (active). Further, the growth inhibition in assay [5] (setting [7]) was 98% (active); in assay [5] (setting [8]), 99% (active); in assay [5] (at 50.0 µM), 99.2% (active); in assay [6] (setting [7]), 99% (active); in assay [6] (setting [8]), 99% (active); in assay [6] (at 50.0 µM) it was 99.3% (active).

For `Cc1cccc(Cc2cccc(Cl)c2)c1O`, the growth inhibition is -1% in assay [1] (setting [7]); 95% (active) in assay [1] (setting [8]); 99.3% (active) in assay [1] (at 50.0 µM); -1% in assay [2] (setting [7]); 98% (active) in assay [2] (setting [8]); 99.8% (active) in assay [2] (at 50.0 µM). Also, the growth inhibition was 3% in assay [3] (setting [7]); 89% (active) in assay [3] (setting [8]); 99.6% (active) in assay [3] (at 50.0 µM); -4% in assay [4] (setting [7]); 90% (active) in assay [4] (setting [8]); 99% (active) in assay [4] (at 50.0 µM). Besides, the growth inhibition in assay [5] (setting [7]) is -9%; in assay [5] (setting [8]) it was 94% (active); in assay [5] (at 50.0 µM), 99.1% (active); in assay [6] (setting [7]), 8%; in assay [6] (setting [8]), 96% (active); in assay [6] (at 50.0 µM), 98.9% (active).
